Assay results as given in PubChem BioAssay.
Activity calls are given as the source filed them. Unless noted, no rule for the calls is given here.

Columns and labels:
[1] = compounds altering circadian rhythm period length – cell-based, LOPAC library, luminescence reporter (AID 2774); settings: circadian reporter cells, at 7 µM, actives lie on both sides;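 also: values are relative to mean of DMSO wells on each plate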
[2] = system: Hepatitis C virus NS3 helicase; assay: blockers of NS3h binding to ssDNA – biochemical, fluorescence polarization, LOPAC1280 library, primary screen (AID 687035; in the data active = inhibition above about 37%); settings: Purified HCV NS3 helicase, Cy5-dT15 ssDNA binding fluorescence polarization; stronger effect = higher value; concentration not given here
[3] = compounds altering Cy5-DNA-NS3h complex signal – biochemical, LOPAC1280, artefact control for HCV NS3 helicase inhibitor project (AID 687037); settings: Cy5-DNA-NS3h complex fluorescence interference counterscreen
[4] = viability loss with induced miR-34 in A549 – imaging, A549 dox-inducible miR-34, nuclei and caspase counts, primary screen (AID 1347080;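 active = compounds whose cell count with miR-34 switched on is under 0.7 times the count with it off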); settings: A549 miR-34 inducible, Hoechst nuclei count, 48 h
[5] = blockers of cellular phospholipid synthesis – cell-based, LOPAC library, screen 4, primary screen (AID 1347384); settings: animal cells, phospholipid biosynthesis inhibition screen; at 10 µM
[6] = galactose survival enhancers in mitochondrial complex I cybrids – cell-based, galactose medium, ATP luminescence, primary screen (AID 1645843;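 active = z-score of at least 1.8 in each of two replicates, scored against plate mean and spread of sample wells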;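 also: positive z means more ATP and so rescue of galactose-driven cybrid death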); settings: complex I mutant cybrid cells, 72 h, stronger effect = higher value
[7] = stronger effect = lower value, cell number ratio, induced over uninduced
[8] = measured here: relative caspase fold change +Dox/-Dox
[9] = measured here: total cells with miR-34 induction, stronger effect = lower value
[10] = measured here: total cells without miR-34 induction

SMILES | period change [1] | inhibition [2] | fluorescence ratio (interference) [3] | fold change [4, 7] | fold change [4, 8] | cell count [4, 9] | cell count [4, 10] | outcome [5] | z-score [6]
C[C@H](O)C(=O)C1=Nc2c(nc(N)[nH]c2=O)NC1 | 0.19 h (inactive) | -3% (inactive) | 0.9 (inactive) | 0.965 (inactive) | 1.64 | 10200 | 10500 | inactive | 0.4 (inactive)
CC(O)C(O)[C@H]1CNc2nc(N)[nH]c(=O)c2N1 (some centres undefined) | -0.26 h (inactive) | -4% (inactive) | 1 (inactive) | 0.979 (inactive) | 1.26 | 10500 | 10800 | inactive | 0.515 (inactive)
NC1C=CC=C(C(=O)O)C1 (centres undefined) | 0.115 h (inactive) | 0% (inactive) | 1 (inactive) | 1.08 (inactive) | 2.16 | 9940 | 9200 | inactive | 0.355 (inactive)
CCCn1c(=O)[nH]c(=O)c2[nH]cnc21 | 0.09 h (inactive) | -1% (inactive) | 1 (inactive) | 0.996 (inactive) | 1.45 | 9630 | 9670 | inactive | 0.47 (inactive)
CC(N)(C(=O)O)c1ccc(C(=O)O)cc1 (centres undefined) | -0.11 h (inactive) | -2% (inactive) | 1 (inactive) | 1.05 (inactive) | 1.27 | 11100 | 10600 | inactive | 0.615 (inactive)
COc1ccccc1CNCCCCCCNCCCCCCCCNCCCCCCNCc1ccccc1OC | 0.295 h (inactive) | 11% (inactive) | 1 (inactive) | 1.1 (inactive) | 0.839 | 8650 | 7890 | inactive | -1.19 (inactive)
CC(=O)[C@H]1CCC2C3CC=C4C[C@@H](OS(=O)(=O)O)CC[C@]4(C)C3CC[C@@]21C (some centres undefined) | 0.02 h (inactive) | 1% (inactive) | 1 (inactive) | 0.987 (inactive) | 1.53 | 10100 | 10300 | inactive | 2.2 (active)
c1cnc2c(c1)ccc1cccnc12 | 0.09 h (inactive) | -3% (inactive) | 1 (inactive) | 0.996 (inactive) | 2.62 | 2190 | 2200 | inactive | -1.21 (inactive)
O=C(O)/C=C/c1cnc[nH]1 | -0.135 h (inactive) | -2% (inactive) | 1 (inactive) | 1.01 (inactive) | 2.13 | 10700 | 10600 | inactive | 0.495 (inactive)
C=C/C(C)=C/[C@@]1(C)SC(=O)C(C)=C1O | -0.02 h (inactive) | -4% (inactive) | 1 (inactive) | 1.05 (inactive) | 1.19 | 10800 | 10300 | inactive | 0.66 (inactive)
C=C[C@H]1CN2CCC1C[C@H]2[C@H](O)c1ccnc2ccc(OC)cc12 (some centres undefined) | -0.145 h (inactive) | -2% (inactive) | 1 (inactive) | 1.04 (inactive) | 1.02 | 8290 | 8000 | inactive | -1.04 (inactive)
O=C1C2C=CC=CC2=NC(=S)N1CCN1CCC(=C(c2ccc(F)cc2)c2ccc(F)cc2)CC1 (centres undefined) | -0.295 h (inactive) | 1% (inactive) | 1 (inactive) | 0.996 (inactive) | 1.03 | 9730 | 9760 | inactive | -0.96 (inactive)
COc1cc2c(CCNC(C)=O)c[nH]c2cc1O | -0.175 h (inactive) | -2% (inactive) | 1 (inactive) | 0.921 (inactive) | 1.6 | 10100 | 11000 | inactive | -0.44 (inactive)
C[C@@H]1C(=O)NC2=Nc3cccc(Cl)c3CN21 | 0.025 h (inactive) | 0% (inactive) | 1 (inactive) | 0.957 (inactive) | 1.63 | 9040 | 9450 | inactive | 0.635 (inactive)
CCCn1c(=O)c2[nH]c(-c3ccc(S(=O)(=O)O)cc3)nc2n(CCC)c1=O | -0.005 h (inactive) | 0% (inactive) | 1 (inactive) | 0.978 (inactive) | 2.81 | 10100 | 10400 | inactive | 0.43 (inactive)
C[C@H]1CC2C3CCC4=CC(=O)C=C[C@]4(C)[C@@]3(Cl)[C@@H](O)C[C@]2(C)[C@@]1(O)C(=O)CO (some centres undefined) | -0.07 h (inactive) | -3% (inactive) | 1 (inactive) | 0.918 (inactive) | 1.96 | 7200 | 7840 | inactive | 1.25 (inactive)
C[C@H](Cc1ccccc1)Nc1ncnc2c1ncn2[C@@H]1O[C@H](CO)[C@H](O)C1O (some centres undefined) | -0.12 h (inactive) | -8% (inactive) | 1 (inactive) | 1.08 (inactive) | 0.57 | 9860 | 9130 | inactive | 1.45 (inactive)
COc1cc(C(O)CO)ccc1OS(=O)(=O)O (centres undefined) | -0.25 h (inactive) | -2% (inactive) | 1 (inactive) | 1.02 (inactive) | 1.08 | 10400 | 10200 | inactive | 0.025 (inactive)

SMILES | period change [1] | inhibition [2] | fluorescence ratio (interference) [3] | fold change [4, 7] | fold change [4, 8] | cell count [4, 9] | cell count [4, 10] | outcome [5] | z-score [6]
C#CC(N)CCC(=O)O (centres undefined) | 0 h (inactive) | -1% (inactive) | 1 (inactive) | 1.04 (inactive) | 2.03 | 10600 | 10100 | inactive | -0.17 (inactive)
COc1cc(C(O)C(=O)O)ccc1O (centres undefined) | 0.03 h (inactive) | -2% (inactive) | 1 (inactive) | 0.986 (inactive) | 1.43 | 10600 | 10700 | inactive | -0.02 (inactive)
N[C@H](C(=O)O)[C@H](O)C(=O)O | -0.095 h (inactive) | -1% (inactive) | 1 (inactive) | 0.956 (inactive) | 1.57 | 9780 | 10200 | inactive | 0.175 (inactive)
Nc1nc(Cl)nc2c1ncn2[C@@H]1O[C@H](CO)[C@H](O)C1O (some centres undefined) | -0.125 h (inactive) | 0% (inactive) | 1 (inactive) | 1.07 (inactive) | 1.14 | 1860 | 1750 | inactive | -0.705 (inactive)
Cc1cn([C@H]2C[C@@H](N=[N+]=[N-])[C@@H](CO)O2)c(=O)[nH]c1=O | 0.06 h (inactive) | -1% (inactive) | 0.9 (inactive) | 1.13 (inactive) | 1.91 | 8200 | 7230 | inactive | 0.445 (inactive)
Nc1ncnc2c1nc(Sc1ccc(Cl)cc1)n2C1OC2COP(=O)(O)O[C@@H]2[C@@H]1O (some centres undefined) | -0.015 h (inactive) | -8% (inactive) | 0.9 (inactive) | 1.01 (inactive) | 1.25 | 10500 | 10500 | inactive | 1.15 (inactive)
[Li+] | -0.09 h (inactive) | -1% (inactive) | 1 (inactive) | 0.887 (inactive) | 0.586 | 9680 | 10900 | inactive | -0.05 (inactive)
CC[C@@H](C)[C@H]1O[C@]2(CC[C@@H]1C)C[C@@H]1C[C@@H](C/C=C(\C)[C@@H](O[C@H]3C[C@H](OC)[C@@H](O[C@H]4C[C@H](OC)[C@@H](O)[C@H](C)O4)[C@H](C)O3)[C@@H](C)/C=C/C=C3\CO[C@@H]4[C@H](O)C(C)=C[C@@H](C(=O)O1)[C@]34O)O2 | 0.095 h (inactive) | -2% (inactive) | 1 (inactive) | 0.888 (inactive) | 0.534 | 1760 | 1980 | inactive | -1.29 (inactive)
Cn1c(=O)c2[nH]c(-c3ccc(S(=O)(=O)O)cc3)nc2n(C)c1=O | -0.005 h (inactive) | 0% (inactive) | 1 (inactive) | 1.01 (inactive) | 2.24 | 10100 | 10000 | inactive | -0.23 (inactive)
Cn1cc(C(F)(F)F)nc1-c1ccc(OCC(O)CNCCOc2ccc(O)c(C(N)=O)c2)cc1 (centres undefined) | -0.065 h (inactive) | 0% (inactive) | 1 (inactive) | 0.893 (inactive) | 1.45 | 9830 | 11000 | inactive | -0.695 (inactive)
NC(Cc1cccc(-c2ccccc2CP(=O)(O)O)c1)C(=O)O (centres undefined) | -0.07 h (inactive) | -5% (inactive) | 1 (inactive) | 0.998 (inactive) | 1.77 | 10900 | 11000 | inactive | 0.42 (inactive)
N[C@@H](Cc1ccc(F)cc1)C(=O)O | -0.05 h (inactive) | -1% (inactive) | 1 (inactive) | 1.04 (inactive) | 0.805 | 9710 | 9330 | inactive | 0.26 (inactive)
CNc1ncnc2c1ncn2[C@@H]1O[C@H](CO)[C@H](O)C1O (some centres undefined) | -0.015 h (inactive) | -2% (inactive) | 1 (inactive) | 1.08 (inactive) | 1.05 | 10300 | 9460 | inactive | 0.765 (inactive)
COc1cccc2c1[C@@H]1CN(CCCCn3c(=O)[nH]c4c(sc5ncc(-c6ccccc6)nc54)c3=O)C[C@@H]1CO2 | -0.035 h (inactive) | -5% (inactive) | 0.9 (inactive) | 1.07 (inactive) | 1.42 | 6250 | 5860 | inactive | -1.02 (inactive)
CCCC[C@@]1(C2CCCC2)Cc2cc(OCC(=O)O)c(Cl)c(Cl)c2C1=O | -0.06 h (inactive) | 0% (inactive) | 1 (inactive) | 0.958 (inactive) | 1.45 | 8870 | 9260 | inactive | 2.93 (active)
OC[C@H]1O[C@@H](n2cnc3c(NC4CCCCC4)ncnc32)[C@H](O)[C@@H]1O | 0.08 h (inactive) | -1% (inactive) | 1 (inactive) | 0.959 (inactive) | 1.25 | 9650 | 10100 | inactive | 0.865 (inactive)
Nc1ncnc2c1nc(Br)n2C1OC2COP(=O)(O)O[C@@H]2C1O (some centres undefined) | -0.095 h (inactive) | -5% (inactive) | 0.9 (inactive) | 0.962 (inactive) | 1.6 | 8440 | 8780 | inactive | 0.735 (inactive)
CN1CCc2cc(NC(=O)Nc3cccnc3)ccc21 | 0.02 h (inactive) | -2% (inactive) | 1 (inactive) | 1.02 (inactive) | 2.86 | 10800 | 10700 | inactive | 1.34 (inactive)
